GAA850 FXN act – FXN promoter activators, primary screen, cell-based, luciferase luminescence, HEK293 lucGAA850. HEK293 lucGAA850 FXN promoter luciferase reporter, 24 h; percent of 10 µM SAHA response. activation, % at 6 µM. 360,000 tested, 0.56% active. AID 540364, 2011;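 active = activation above the average of all compounds screened plus 3 SD, cutoff fixed separately per campaign, cut at about 7.5% in these data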;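 also: 0% = DMSO wells and 100% = 10 µM SAHA wells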
hgDAF-12 ag – H. glycines DAF-12 receptor agonists, primary screen, cell-based, luminescence, HEK293, GAL4 fusion, UAS-luciferase. 370,000 tested, 1.8% active. HEK293 GAL4-hgDAF12 UAS-luciferase reporter, agonist luminescence; normalized to butyrate control. activation, % at 6.8 µM. Nuclear hormone receptor DAF-12 (Heterodera glycines), GAL4 fusion;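 active = activation above a cutoff set at the mean of all screened compounds plus 3 SD, cut at about 10% in these data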;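 also: 0% = DMSO wells and 100% = sodium butyrate wells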
DAX1 inh-1 – DAX1 (NR0B1) inhibitors on StAR promoter, primary screen, cell-based, luminescence, SF-1 (NR5A1), full-length DAX-1; HEK293T StAR-luciferase reporter, SF-1/DAX-1 repression relief; inhibition, % at 6.8 µM; 370,000 tested, 1.1% active;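 active = inhibition above the mean over all tested compounds plus 3 SD, cut at about 3.6% in these data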;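 also: 0% = DAX-1 cells with DMSO and 100% = cells lacking DAX-1 with DMSO; higher inhibition means more luminescence from relief of DAX-1 repression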
ssDAF-12 act – S. stercoralis DAF-12 nuclear receptor activators, primary screen, cell-based, luminescence, HEK293, GRIP1 co-expression, lit1-tk-luc | Nuclear hormone receptor DAF-12 (Strongyloides stercoralis) | AID 652126, 2013 | HEK293 ssDAF-12/GRIP1 lit1-tk-luc reporter; % of 3 µM dafachronic acid response | 370,000 tested, 1% active | activation, % at 6.8 µM;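 active = activation above the mean over all tested compounds plus 3 SD, cut at about 0.9% in these data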;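 also: 0% = DMSO-only wells and 100% = 3 µM delta7-dafachronic acid wells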
hcDAF12 agonist – H. contortus DAF-12 nuclear receptor activators, primary screen, cell-based, luminescence, HEK293, lit1-tk-luc reporter; activation, % at 6.8 µM; 370,000 tested, 1.4% active; HEK293 hcDAF-12 lit1-tk-luc reporter; 0% DMSO, 100% Δ7-dafachronic acid;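 active = activation above the mean of all tested compounds plus 3 SD, cut at about 5.5% in these data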;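 also: 100% = response to 3 µM Δ7-dafachronic acid high control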
DAX1 inh-2 – DAX1 (NR0B1) inhibitors, primary screen, cell-based, HEK293, Gal4-DAX1, luciferase luminescence | Nuclear receptor subfamily 0 group B member 1 (Homo sapiens), P51843 | 340,000 tested, 0.99% active | HEK293 Gal4-DAX1 luciferase reporter | inhibition, % at 6.75 µM;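 active = inhibition above the mean over all tested compounds plus 3 SD, cut at about 4.2% in these data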;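 also: 0% = DAX1-transfected cells with DMSO and 100% = empty-vector control cells with DMSO; inhibition shows as a rise in luminescence from relieved DAX1 repression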
Target sequence (P51843 207-470 limits assumed): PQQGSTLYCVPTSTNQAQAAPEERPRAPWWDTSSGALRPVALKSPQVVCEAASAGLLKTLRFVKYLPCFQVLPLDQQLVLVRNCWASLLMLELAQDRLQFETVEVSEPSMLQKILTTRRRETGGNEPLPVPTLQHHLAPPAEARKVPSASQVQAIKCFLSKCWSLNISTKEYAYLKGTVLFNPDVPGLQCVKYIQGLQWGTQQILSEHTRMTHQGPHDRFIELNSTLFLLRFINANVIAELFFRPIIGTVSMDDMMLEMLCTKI
hgDAF12 ag – H. glycines DAF-12 receptor agonists, confirmation, cell-based, luminescence, HEK293, GAL4-LBD fusion; shares compounds with hgDAF-12 ag; HEK293 GAL4-hgDAF12 luciferase reporter, agonist mode; percent of butyrate response; activation, % at 6.8 µM; 3,300 tested, 80% active; AID 743050, 2013;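 active = mean activation over triplicate wells above the hit cutoff derived from the earlier primary screen, cut at about 11% in these data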;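 also: 0% = DMSO low control and 100% = 2 mM sodium butyrate high control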
LXRb DAF12 ctr – LXR agonists, Gal4 luciferase reporter, confirmation, counter-screen for hgDAF-12 agonist project, cell-based, luminescence, HEK293, H. glycines campaign. shares compounds with hgDAF-12 ag. 24 h. activation, % at 6.8 µM. 3,300 tested, under 10 active. AID 743051, 2013;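 active = mean activation of the triplicate above a set limit carried over from the primary screen, none filed active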
Target sequence (P55055 whole entry, looked up, the tested form may be a part): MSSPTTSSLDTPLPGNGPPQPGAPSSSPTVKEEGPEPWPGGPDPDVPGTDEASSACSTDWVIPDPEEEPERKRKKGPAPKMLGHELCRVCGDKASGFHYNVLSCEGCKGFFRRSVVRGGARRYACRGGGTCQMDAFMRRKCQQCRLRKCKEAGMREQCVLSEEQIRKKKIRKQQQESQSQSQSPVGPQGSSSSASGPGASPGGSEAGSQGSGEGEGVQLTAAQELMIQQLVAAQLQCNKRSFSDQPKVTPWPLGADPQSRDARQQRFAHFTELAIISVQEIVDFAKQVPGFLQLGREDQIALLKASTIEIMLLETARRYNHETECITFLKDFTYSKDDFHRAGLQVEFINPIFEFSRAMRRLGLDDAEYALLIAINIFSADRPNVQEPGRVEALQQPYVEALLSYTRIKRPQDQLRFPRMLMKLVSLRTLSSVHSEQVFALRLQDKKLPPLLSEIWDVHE
The depositor's hits bear a star; x = no result shown. An excerpt weighted towards active compounds, which were near 4.5% of everything screened.

SMILES	GAA850 FXN act	hgDAF-12 ag	DAX1 inh-1	ssDAF-12 act	hcDAF12 agonist	DAX1 inh-2	hgDAF12 ag	LXRb DAF12 ctr
COC(=O)c1ccccc1S(=O)(=O)N1CCC(C(=O)OCc2ccc([N+](=O)[O-])cc2)CC1	3.4	0.4	0.8	-0.8	-0.7	1.3	x	x
CCOC(=O)/C=C/c1cccc(C)c1O	x	13.8*	4.5*	-0.2	0.7	x	12.2*	0.4
O=C(Oc1ccccc1)c1ccccc1	1.5	1.7	-0.6	-0.9	1.6	0.0	x	x
Cc1ccc(C)c(N2CCN(c3cnn(-c4nc5ccccc5s4)c(=O)c3Cl)CC2)c1	5.6	14.2*	3.7*	0.3	4.7	3.2	11.8*	0.6
COc1ccc(-c2nc3ccccc3n2OC(C)C(=O)O)cc1 (stereo not given)	3.0	4.7	2.4	-0.4	0.1	2.1	x	x
COC(=O)C1CN(Cc2ccc(F)cc2)CCS(=O)(=O)N1Cc1cn(Cc2ccc(C)cc2)nn1 (stereo not given)	x	-3.1	-0.3	0.2	1.3	x	x	x
Cc1ccc(CNC(=O)CCn2c(=O)oc3ccccc32)cc1	2.3	13.3*	-0.6	-0.4	0.2	-0.3	0.6	0.0
Cc1nc2c(oc3ccccc32)c(=O)o1	5.8	13.7*	1.4	0.0	6.1*	2.3	9.1	0.2
COC(=O)[C@]12C[C@H](CC(=O)NCc3ccc(OC)c(OC)c3)C(=O)N(Cc3ccco3)C1=C[C@H](COCc1ccccc1)O[C@@H]2C	x	2.4	1.0	-1.0	-1.5	x	x	x
CC(/C=N/NC(=O)c1nn(C)c(C)c1Br)=C\c1ccccc1	5.2	13.8*	2.2	-0.2	3.2	2.2	9.2	0.3
C=CCOc1cccc(/C=C/c2nc3ccccc3c(=O)[nH]2)c1	7.0	15.0*	3.5	1.3*	4.3	4.2	15.5*	0.8
O=C(NC1CCCCC1)c1cc(-c2ccccc2O)on1	4.8	13.4*	2.1	0.2	0.7	2.6	15.2*	0.7
O=C(Nc1ccc(O)cc1)c1cc2ccccc2c(=O)s1	2.0	13.7*	1.1	-0.7	1.9	2.1	7.5	0.5
NC1=NC(c2ccc(Cl)cc2)n2c(nc3ccccc32)N1 (stereo not given)	1.6	-0.7	-0.2	-0.7	-1.7	0.0	x	x
CNCCCOc1ccc2c(c1)CCC2	5.0	7.1	0.6	-1.3	-0.3	0.7	x	x
O=C(N/N=C/c1ccccc1)c1[nH]c2ccc(Br)cc2c1-c1ccccc1	2.5	1.0	0.2	0.3	0.4	-1.5	x	x
COc1cc(/C=C/c2nnc3c4ccccc4ncn23)cc(OC)c1OC	-0.5	-4.0	-2.0	-1.8	-3.8	-1.7	x	x
COc1ccc(C(=O)OCCN(C)C2CN(Cc3cn(Cc4ccccc4Cl)nn3)S(=O)(=O)C2)cc1OC (stereo not given)	x	-0.8	-1.9	-0.8	-0.4	x	x	x
CCc1c(C)nc(N2CCOCC2)[nH]c1=O	-1.0	0.7	-0.3	-1.2	-0.9	3.6	x	x
COc1ccc(/C=N/NC(=O)c2cccc(NC(C)=O)c2)c(OC)c1	2.2	4.0	-0.7	-1.1	0.5	-0.2	x	x
CCN(CC)c1ccc(NC(=S)NC(=O)c2ccco2)cc1	6.9	16.1*	2.7	-1.5	0.4	0.2	6.4	0.4
CCCCCCc1c[nH]c2ccc(O)c(-c3ccccc3)c12	x	-1.9	0.5	-1.2	-1.9	x	x	x
CCC(C)NC(=O)c1cc(-c2ccccc2O)on1 (stereo not given)	4.8	13.5*	3.4	-0.6	2.8	1.0	8.5	0.3
O=C(Nc1ccccc1)c1cc2ccccc2c(=O)s1	-1.5	18.0*	2.1	-0.6	4.3	1.7	14.5*	0.6
Cc1ccccc1C(=O)NC(CC(C)C)C(=O)OCc1cc(=O)n2cc(Br)ccc2n1 (stereo not given)	6.1	13.6*	2.9	-0.6	3.6	1.6	10.9*	0.3
SMILES	GAA850 FXN act	hgDAF-12 ag	DAX1 inh-1	ssDAF-12 act	hcDAF12 agonist	DAX1 inh-2	hgDAF12 ag	LXRb DAF12 ctr
O=C(Nc1ccccc1)C1CCCCC1	-0.4	0.1	-0.2	-1.4	-1.1	-0.1	x	x
COc1ccc2c(c1)CC(C(=O)Nc1ccc(Cl)cc1)/C(=N/O)O2 (stereo not given)	-1.7	0.0	0.1	-0.8	2.6	-0.3	x	x
Cc1ccc(N=Cc2c(O)[nH]c3ccccc23)c([N+](=O)[O-])c1	5.9	14.8*	4.1*	0.3	0.8	0.4	12.3*	0.5
Cc1nn(-c2ccccn2)c2c1-c1nc(N)ncc1CC2	0.1	18.4*	1.9	0.2	1.0	0.8	10.5*	0.3
COC(=O)c1ccc(OS(=O)(=O)N(C)C)cc1	4.9	20.1*	0.8	-0.3	1.3	1.1	5.8	0.1
Cc1ccc(C(=O)N/N=C/c2ccc(N3CCOCC3)cc2)c(C)c1	3.2	14.4*	0.2	-0.9	1.2	-1.1	-1.0	0.0
CC[C@@]1(C(=O)OC)N[C@H](CN(C)C(=O)c2ccc(C)cc2)[C@@H]2C(=O)N(C)C(=O)[C@@H]21	1.1	2.1	-1.2	-1.1	0.0	0.1	x	x
Cc1ccc2nc(-c3ccc(O)cc3)c(Nc3ccc4c(c3)OCCO4)n2c1	0.5	16.5*	1.8	-0.3	4.0	0.3	-0.5	0.0
Cc1ccc2nc(-c3cccc(Cl)c3)c(Cc3ccsc3)n2c1	x	15.6*	2.5	0.7	1.6	x	8.5	0.3
COc1ccc2c(Cl)c(C(=O)N/N=C/c3cccnc3)sc2c1	-0.8	2.4	-0.7	-1.4	-0.6	-0.6	x	x
O=C(Nc1ccc(Cl)cn1)C1COc2ccccc2O1 (stereo not given)	0.5	14.2*	3.6	0.8	6.0*	3.1	10.8*	0.2
C(=C\c1nnc2c3ccccc3ncn12)/c1ccccc1	2.5	15.4*	0.5	2.5*	6.1*	-2.5	18.4*	0.7
Cc1ccc(S(=O)(=O)NCc2csc(C)n2)cc1	1.5	1.6	0.0	-0.5	-0.3	1.2	x	x
Cc1ccc(NC(=O)C2CCCC2)c(Br)c1	3.0	2.2	-0.2	-1.2	-0.5	2.2	x	x
COc1ccc(S[C@]2(C(=O)N3CCN(c4ncccn4)CC3)CC(=O)N(C(=O)CCc3ccccc3)[C@@H]2c2ccc(OC)cc2)cc1	x	0.5	-0.5	-0.7	3.4	x	x	x

Screening results as filed in PubChem.
